# Screening results (PubChem BioAssay)
# This is one part of a sample in which hits are shown more often than they occur.
# PD-1 reverse act: activators reversing PD-1 mediated T-cell inhibition; primary human CD4 T cells, PD-L1 beads, CellTiter-Glo 96 h; AID 2316; activation, % (test concentration not listed); 29,000 tested, under 10 active; call rule not given here;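 further: 0% = median vehicle wells and 100% = positive control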
# U2OS ROS induce: raises reactive oxygen species in U2OS cancer cells. U2OS ROS induction, H2DCF-DA fluorescence. ROS induction (% of piperlongumine), % at 10 µM. 2% of 46,000 active; in the data active means ROS induction above about 79%, passing the limit was not always enough;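 further: 0% = DMSO vehicle median and 100% = reference compound median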
# * hit, by the source's call; x = no result shown.
SMILES,PD-1 reverse act,U2OS ROS induce
Cc1ccc(S(=O)(=O)c2cc3c(=O)n4ccccc4nc3n(Cc3ccccc3)c2=N)cc1,x,-5
Cc1ccc(COc2ccc(/C=C3/C(=N)N4C=CSC4=NC3=O)cc2Br)cc1,x,-4
C[C@@H]1CCCCO[C@H](CN(C)C(=O)CCCN(C)C)[C@@H](C)CN([C@H](C)CO)C(=O)c2cc(NC(=O)C3CCCCC3)ccc2O1,2,105*
C[C@H]1CN([C@@H](C)CO)C(=O)c2cccc(NC(=O)CCCCCC(=O)Nc3ccccc3N)c2O[C@@H]1CN(C)Cc1ccc(-c2ccccc2)cc1,0,91*
CN1C(=O)/C(=C\c2cn(CC(=O)N3CCOCC3)c3ccccc23)C(=O)NC1=S,x,3
O=C(O)c1ccc2c(c1)N(Cc1ccc(Cl)cc1)CCS2,x,-9
C[C@@H]1CN([C@H](C)CO)C(=O)c2cccc(NC(=O)c3ccc(-c4nccs4)cc3)c2O[C@H]1CN(C)Cc1ccc(C(F)(F)F)cc1,x,105*
C[C@@H]1CN([C@H](C)CO)C(=O)c2cc(NC(=O)Nc3ccc(F)cc3)ccc2O[C@@H]1CN(C)C(=O)Nc1ccc2c(c1)OCO2,1,4
C[C@@H]1CCCCO[C@H](CN(C)C(=O)Nc2cccc3ccccc23)[C@@H](C)CN([C@H](C)CO)C(=O)c2cc(NC(=O)C3CCCCC3)ccc2O1,x,22
C(=Nc1ccc(N2CCOCC2)cc1)c1ccc(Sc2nc3ccccc3[nH]2)o1,x,-4
Cc1oc2ccccc2c1CNC(N)=O,x,-2
COc1ccc(-n2c(=S)[nH]c3cc(C(=O)NC4CCCC(C)C4C)ccc3c2=O)c(OC)c1 (centres undefined),0,5
C[C@H]1CN([C@@H](C)CO)C(=O)c2cccc(NC(=O)c3ccc(-c4nccs4)cc3)c2O[C@H]1CN(C)Cc1ccc(C(=O)Nc2ccccc2N)cc1,-2,28
Cc1ccc2c(C)nc(NC3=NC(C(=O)Nc4ccc(Cl)c(Cl)c4)CC(=O)N3)nc2c1 (centres undefined),x,-10
CC12C=CC(=O)C=C1CCC1C2=CCC2(C)C1CC[C@@H]2C(=O)CN1CCN(c2cc(N3CCCC3)nc(N3CCCC3)n2)CC1 (some centres undefined),x,174*
CCN1/C(=C/C2=CC(=O)CC(C)(C)C2)Sc2ccccc21,-1,164*
Cc1ccc2c(c1)-c1onc(C(=O)N(CC(C)C)CC(C)C)c1CO2,x,-6
COc1ccc([Si](C)(C)[C@@H]2[C@@H](CCn3cc(CCO)nn3)O[C@]3(C(=O)N(Cc4cccc(N5CCOC5=O)c4)c4ccccc43)[C@H]2C)cc1,x,116*
C[C@@H]1CN([C@H](C)CO)C(=O)CCCn2cc(nn2)CO[C@@H]1CN(C)S(=O)(=O)c1cccs1,x,89*
COc1ccc(-c2cc(C(F)(F)F)n3ncc(C(=O)NCc4nc5ccccc5[nH]4)c3n2)cc1OC,-9,151*
Cc1ccc2[nH]c(=O)c(C=NC(CO)(CO)CO)c(O)c2c1,x,-3
Cc1ccc(-c2nc3cc(Cl)ccc3o2)cc1NC(=O)COc1ccccc1[N+](=O)[O-],3,-3
CC(C)OC(=O)Cc1csc(-c2ccc(Oc3ccc(C(F)(F)F)cn3)cc2)n1,x,22
COc1ccc([Si](C)(C)[C@H]2[C@H](CCn3cc(CCO)nn3)O[C@@]3(C(=O)N(Cc4cccc(N5CCOC5=O)c4)c4ccccc43)[C@@H]2C)cc1,x,107*
Cc1c(Cl)cccc1NC(=S)NCC(c1ccccc1)c1c[nH]c2ccccc12 (centres undefined),x,21
SMILES,PD-1 reverse act,U2OS ROS induce
O=C(CCCCC(=O)N/N=C/c1ccc(I)cc1)NO,x,-1
C[C@@H]1CN([C@@H](C)CO)C(=O)c2cccc(NS(=O)(=O)c3ccccc3)c2O[C@H]1CN(C)Cc1ccc(Cl)c(Cl)c1,0,151*
C[C@@H]1CN([C@H](C)CO)C(=O)c2cccc(NC(=O)CCCCCC(=O)Nc3ccccc3N)c2O[C@H]1CN(C)Cc1ccc(-c2ccccc2)cc1,0,126*
C=CCN1C(=O)[C@]2(O[C@H](CCO)[C@@H]([Si](C)(C)c3ccc(OC)cc3)[C@@H]2C)c2cc(N3CCOC3=O)ccc21,x,20
NC(=O)COc1ccc(C=C2C(=O)c3ccccc3C2=O)cc1,-4,44
CNC[C@@H]1Oc2ccc(NS(=O)(=O)c3c(C)noc3C)cc2CC(=O)N([C@H](C)CO)C[C@H]1C,0,99*
COc1ccc(CCNC(=O)c2ccc3nc4ccc(Cl)cc4c(=O)n3c2)cc1OC,x,0
C[C@@H]1CN([C@H](C)CO)C(=O)c2cccc(NC(=O)c3ccc(-c4nccs4)cc3)c2O[C@@H]1CN(C)Cc1ccc(-c2ccccc2)cc1,x,32
Cc1ccc2nc(Nc3nc(CSc4nnc(C)s4)cc(=O)[nH]3)nc(C)c2c1,-2,49
O=C(CSc1nc2ccccc2c(=O)n1-c1ccccc1)Nc1ccc(Br)cc1Cl,-3,37
Cc1cc(C)c2nc(NC3=NC(c4ccccc4)CC(=O)N3)nc(C)c2c1 (centres undefined),x,114*
Cc1cc(Br)ccc1NC(=O)CN(C)S(=O)(=O)c1ccc(Cl)cc1,1,135*
CC(=O)N1CCOc2cc(S(=O)(=O)N(C)Cc3ccccc3)ccc21,x,-8
NC(=O)c1c(NC(=O)c2cnn3c(C(F)F)cc(-c4ccccc4)nc23)sc2c1CCC2,0,12
CC(=O)Nc1ccccc1NC(=O)COc1ccc([N+](=O)[O-])cc1,1,-10
C[C@@H]1CCCCO[C@H](CN(C)C(=O)Nc2cccc3ccccc23)[C@@H](C)CN([C@H](C)CO)C(=O)c2cc(NS(=O)(=O)c3ccccc3)ccc2O1,0,56
O=C1/C(=C/c2ccc(O)cc2)SC(=S)N1CCc1ccccc1,-2,127*
COc1ccc(C(=O)NCc2cccnc2)cc1C(=O)NCc1cccnc1,2,-3
CCCN(CCC)C(=O)Cn1c(SCc2cccc(Cl)c2)nc2ccncc21,x,-3
Cc1ccc(S(=O)(=O)N(C)CC(=O)Nc2cc(Cl)ccc2Oc2ccccc2)cc1,1,90*
CNC[C@@H]1Oc2ccc(NS(=O)(=O)c3c(C)noc3C)cc2CC(=O)N([C@H](C)CO)C[C@@H]1C,3,-6
C[C@H](CO)N1C[C@H](C)[C@H](CN(C)Cc2ccccc2)Oc2ncc(-c3cccc(C(F)(F)F)c3)cc2C1=O,x,42
COc1ccc(-c2cnc3c(c2)C(=O)N([C@H](C)CO)C[C@H](C)[C@H](CN(C)C(=O)Nc2ccc4c(c2)OCO4)O3)cc1,x,33
Cc1cc(C(F)(F)F)c2c(n1)sc1c(=O)[nH]c(C)nc12,-1,95*
